# Assay results from PubChem BioAssay (Tox21).
# Records with an inconclusive call do not appear. Activity calls are given as the source filed them. The call rests on the fitted dose curve; in most records, active means well fitted curve in the direction sought with a large enough effect in the signal ratio in the repeat runs (not every such curve was filed as active); inconclusive means weak or mixed curves, or a change in a side signal; inactive means no such curve, though single readings can be large or run the other way; the % refers to the signal ratio.
# Assay: qHTS assay to identify small molecule agonists of the NFkB signaling pathway (AID 1159509)
# Details: NFkB-bla ME-180 cells, beta-lactamase FRET ratio, 5 h; series mostly up to 61 µM
# Source text: National Center for Advancing Translational Sciences [NCATS]
# NIH Chemical Genomics Center [NCGC]
# U.S. Environmental Protection Agency [EPA]
# National Institutes of Environmental Health Sciences [NIEHS]
# National Toxicology Program [NTP]
# U.S. Food and Drug Administration [FDA]
# Transcription factors and their stimulated target gene expression play pivotal roles across many cellular processes including responses to environmental stimuli. Proper regulation of associated pathways is critical to maintain cell health and function. Constitutive activation of transcription factor pathways has been implicated in tumors as it may block cellular functions such as apoptosis and lead to invasion and metastasis. One important transcription factor that stimulates gene expression in response to cytokines, UV radiation, and other stimuli is nuclear factor-kappa B (NFkB). To measure activation of the NFkB pathway, the CellSensor NFkB-bla ME-180 cell line (Life Technologies, Carlsbad, CA) that stably expresses beta-lactamase reporter gene under the regulation of a NF-kB response element was used. This assay allows measurement of the NFkB pathway activity induced by compounds in a ME-180 cell line. This system quantitates NF-kB activity using a FRET-based assay system where beta-lactamase expression disrupts FRET, allowing for fluorescent measurement of activity. This cell line has been used to screen the Tox21 10K compound library and to identify compounds that induce the NFkB pathway activity.
# Tox21 Assay Protocol Summary:
# NFkB-bla ME-180 cells were dispensed at 2,000 cells/6 uL of assay medium per well into black wall/clear-bottom 1536-well plates using a Multidrop Combi (ThermoFisher Scientific, Waltham, MA) dispenser. After the assay plates were incubated at 37 C and 5% CO2 for an overnight, 23 nL of compounds dissolved in DMSO, positive controls or DMSO only was transferred to the assay plate by a Pintool station (Kalypsys, San Diego, CA). The assay plates were incubated at 37 C and 5% CO2 for 5 hr. One uL of LiveBLAzer B/G FRET substrate (Life Technologies) was added using a Flying Reagent Dispenser (Aurora Discovery, San Diego, CA) and the plates were incubated at room temperature for 1.5 hr. Fluorescence intensity (405 nm excitation, 460 nm and 530 nm emissions) was measured using an Envision plate reader (PerkinElmer, Shelton, CT).
row,Compound,outcome
1,ClCc1cccnc1,inactive
2,O=c1[nH]c(=O)[nH]c(=O)[nH]1,inactive
3,NCCc1ccc(O)cc1,inactive
4,Cn1cc(-c2ccccc2)c(=O)c(-c2cccc(C(F)(F)F)c2)c1,inactive
5,C[C@]12CC[C@H]3[C@@H](CC[C@@]45O[C@@H]4C(O)=C(C#N)C[C@]35C)[C@@H]1CC[C@@H]2O,inactive
6,CC(C#N)CCC#N (stereo not given),inactive
7,Cc1cccc([N+](=O)[O-])c1,inactive
8,Nc1ccccc1C(=O)O,inactive
9,C1CN2CCN1CC2,inactive
10,CC(NC(C)(C)C)C(=O)c1cccc(Cl)c1 (stereo not given),inactive
11,O=S(=O)(c1ccc(Cl)cc1)c1cc(Cl)c(Cl)cc1Cl,inactive
12,CC(C)N1C(=O)c2ccccc2NS1(=O)=O,inactive
13,Cc1cc(Cl)ccc1O,inactive
14,CC(Br)C(=O)O (stereo not given),inactive
15,C=CCO,inactive
16,c1ccc(OP(Oc2ccccc2)Oc2ccccc2)cc1,inactive
17,O=Cc1cccc(Oc2ccccc2)c1,inactive
18,O=C(NC(=O)c1c(F)cccc1F)Nc1cc(Cl)c(OC(F)(F)C(F)C(F)(F)F)cc1Cl (stereo not given),inactive
19,ClCCBr,inactive
20,CCC(C)(CC)c1cc(NC(=O)c2c(OC)cccc2OC)on1,inactive

row,Compound,outcome
1,O=c1ccc(=O)[nH][nH]1,inactive
2,CCCCOC(=O)c1ccccc1C(=O)OCCCC,inactive
3,CCN(CC)CCO,inactive
4,CC(C)C1(C)N=C(c2nc3ccccc3cc2C(=O)O)NC1=O (stereo not given),inactive
5,CCCCCOC(=O)c1ccccc1C(=O)OCCCCC,inactive
6,O=C(O)c1ccccn1,inactive
7,[O-][Cl+2]([O-])O,inactive
8,Cc1ccc([N+](=O)[O-])cc1C,inactive
9,O=NN1CCCCCCC1,inactive
10,Cc1ccc(N)cc1Cl,inactive
11,Clc1cccc(Cl)c1Cl,inactive
12,CC(C)(C)OOC(C)(C)C,inactive
13,Cc1ccccc1O,inactive
14,CN=C=S,inactive
15,O=NN1CCCC1,inactive
16,NCC(O)c1ccc(O)cc1 (stereo not given),inactive
17,CCNc1nc(NC(C)C)nc(SC)n1,inactive
18,CCC[N+](=O)[O-],inactive
19,CCC[CH2][Sn]([Cl])([Cl])[Cl],inactive
20,COC(=O)c1ccccc1C(=O)OC,inactive
